The results in this text go back to PubChem BioAssay (NCATS).

“And” between values parts separate entries of the source, which are not always exact repeats. Identical values can stand only once. Results filed as inconclusive are left out. The source made the active and inactive calls. Unless noted, the call rests on the fitted dose curve; in most records, active means well fitted curve in the direction sought with a large enough effect; inconclusive means small, poorly fitted or top-dose-only effect, or another doubt; inactive means no such curve, though single readings can be large; an effect the other way counts as inactive or inconclusive. Where only a bound is given, the exact number is not on record here.

For test [1], the target named is Glucocorticoid receptor (Homo sapiens) (UniProt P04150). Briefly: GR-GFP Redistribution (AID 450;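 active means compounds whose dose series gives a full or clear partial fitted curve of increased nuclear translocation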; further: potency means the concentration at half of the fitted maximal effect). As to conditions: U2OS GR-GFP nuclear translocation, laser cytometry, 2 h.
For test [2] the target is unchanged. Nature of the test: GR-EFC Redistribution (AID 451; calls by dose curve; further: potency means the concentration at half of the fitted maximal effect). As to conditions: CHO-K1 GR-EFC translocation, beta-gal luminescence, 2 h. The essentials: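 Translocation of GR-ED fusion to nuclear EA restores b-gal, read by luminescence after 1 h room-temperature detection. Engineered CHO-K1 biosensor cells, 1,000/well, exposed 2 h at 37 C to titrations up to 46 uM final.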

The target of test [3] is Mitogen-activated protein kinase 10 (Mus musculus) (UniProt Q61831). Briefly: JNK3 AlphaScreen Assay (AID 530; active means well fitted curve in either direction with a large enough effect, not every such curve was filed as active;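 further: kinase came from lysate of stimulated human HepG2 cells; signal reports phosphorylation of biotinylated GST-cJun 1-79 at Ser73 with 10 µM ATP; on the % scale 0 is the no-effect control and ±100 the full control effect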). The essentials: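 qHTS titrations with 15 min compound pre-incubation before adding ATP (10 uM final). Read-out: AlphaScreen of Ser73-phosphorylated biotin-GST-cJun using HepG2 lysate JNK3 activated by IL-1β and TNFα.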
On the technique in general: In Alpha technology, singlet oxygen from a donor bead excites a nearby acceptor bead.

Test [4] concerns the target 3',5'-cyclic-AMP phosphodiesterase 4B (Homo sapiens) (UniProt Q07343). Briefly: qHTS Assay for Inhibitors of PDE-IV (AID 607; active means well fitted activation curve with a large enough effect in the main read-out, with a control signal flat, not every such curve was filed as active; further: % of control where 0% means no effect). The essentials:
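ACTOne HEK293 cells carry a modified cAMP-gated CNG channel and express endogenous PDE4; plated 1000 cells/well, compounds up to 22.9 uM final. Membrane-potential dye fluorescence (ex 535/em 590) was read; parental cells received 10 uM forskolin + 100 uM RO 20-1724.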
(In general: In qHTS, concentration-response curves come from the screen itself.)

A short description of test [5]: qHTS Assay for Lipid Storage Modulators (AID 1519; calls by dose curve; on activity change, negative = inhibition: on the % scale 0 is the no-effect control and ±100 the full control effect). As to conditions: Drosophila S3 cells, BODIPY lipid droplet/cell ratio, laser cytometry, cells loaded with oleic acid. The essentials:
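Cells seeded at 5,000 per well were treated with compounds over a concentration series and loaded with oleic acid (400 uM, as added). Lipid droplet fluorescence (488 nm excitation, 500-530 nm channel) was read by laser-scanning cytometry and normalized to 20 uM Triacsin C.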

The target of test [6] is DNA dC->dU-editing enzyme APOBEC-3G (Homo sapiens) (UniProt Q9HC16). Nature of the test: qHTS for inhibitors of Vif-A3G interactions: Validation (AID 588379). Further: 0% is about no effect. The method in brief: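 Yellow fluorescence (Ex 488, Em 500-530) of Vif-coexpressing HeLa A3G-eYFP cells, scanned by Acumen cytometer, reports blocked A3G degradation. Cells plated at 700/well overnight at 37 deg C before compound addition, then a further overnight compound incubation at 37 deg C.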

In test [7] the test system is Zika virus NS2B-NS3 protease. Nature of the test: Primary screen GU AMC qHTS for Zika virus inhibitors (AID 1347154).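 Further: 0% = no-inhibitor control and -100% = no-enzyme control; nearly all actives have a fitted effect of over 70% in size.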 The method in brief:
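Fluorogenic AMC-substrate cleavage by noncovalent NS2B-NS3 protease complex (25 nM, pH 8.0 Tris buffer with Tween 20) followed for 15 minutes at room temperature (~20% conversion). Percent inhibition from ex340/em450 signal change, fitted by 4-parameter Hill equation.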

Test [8] in a line: Primary qHTS for small molecule stabilizers of the endoplasmic reticulum resident proteome: Secreted ER Calcium Modulated Protein (SERCaMP) assay (AID 1508630). Further: on the % scale 0 is the no-effect control and ±100 the full control effect. The essentials:
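The SH-SY5Y reporter protocol was run at 3 concentrations up to 38.3 uM (primary) or 11 concentrations (follow-up): 16 h compound, 100 nM thapsigargin for 4 h, then extracellular luciferase luminescence.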

The mark [9] stands for this setting: measured here: cell count channel max response.
The mark [10] stands for this setting: measured here: lipid channel max response.

Chain of 3',5'-cyclic-AMP phosphodiesterase 4B (Homo sapiens) (Q07343 whole entry, looked up): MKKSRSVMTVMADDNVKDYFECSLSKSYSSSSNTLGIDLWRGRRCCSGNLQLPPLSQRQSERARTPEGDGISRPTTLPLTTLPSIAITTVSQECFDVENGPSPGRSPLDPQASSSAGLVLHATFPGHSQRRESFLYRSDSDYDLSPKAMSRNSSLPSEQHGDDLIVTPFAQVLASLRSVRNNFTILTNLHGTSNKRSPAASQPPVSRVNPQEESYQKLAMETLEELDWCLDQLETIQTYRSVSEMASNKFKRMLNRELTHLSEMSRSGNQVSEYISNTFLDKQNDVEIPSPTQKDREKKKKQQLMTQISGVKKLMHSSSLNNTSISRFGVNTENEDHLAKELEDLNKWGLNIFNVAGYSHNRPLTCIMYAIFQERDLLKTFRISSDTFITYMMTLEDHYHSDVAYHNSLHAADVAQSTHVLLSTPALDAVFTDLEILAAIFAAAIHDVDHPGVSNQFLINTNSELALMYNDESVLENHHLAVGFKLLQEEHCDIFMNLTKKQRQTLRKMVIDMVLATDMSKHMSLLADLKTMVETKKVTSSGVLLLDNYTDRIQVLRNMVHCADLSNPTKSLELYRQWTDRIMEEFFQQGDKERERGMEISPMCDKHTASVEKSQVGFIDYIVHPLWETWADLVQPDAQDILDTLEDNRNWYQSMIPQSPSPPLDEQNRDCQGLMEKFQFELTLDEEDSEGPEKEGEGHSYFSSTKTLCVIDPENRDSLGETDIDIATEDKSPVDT
Chain of Glucocorticoid receptor (Homo sapiens) (P04150 whole entry, looked up, the tested form may be a part): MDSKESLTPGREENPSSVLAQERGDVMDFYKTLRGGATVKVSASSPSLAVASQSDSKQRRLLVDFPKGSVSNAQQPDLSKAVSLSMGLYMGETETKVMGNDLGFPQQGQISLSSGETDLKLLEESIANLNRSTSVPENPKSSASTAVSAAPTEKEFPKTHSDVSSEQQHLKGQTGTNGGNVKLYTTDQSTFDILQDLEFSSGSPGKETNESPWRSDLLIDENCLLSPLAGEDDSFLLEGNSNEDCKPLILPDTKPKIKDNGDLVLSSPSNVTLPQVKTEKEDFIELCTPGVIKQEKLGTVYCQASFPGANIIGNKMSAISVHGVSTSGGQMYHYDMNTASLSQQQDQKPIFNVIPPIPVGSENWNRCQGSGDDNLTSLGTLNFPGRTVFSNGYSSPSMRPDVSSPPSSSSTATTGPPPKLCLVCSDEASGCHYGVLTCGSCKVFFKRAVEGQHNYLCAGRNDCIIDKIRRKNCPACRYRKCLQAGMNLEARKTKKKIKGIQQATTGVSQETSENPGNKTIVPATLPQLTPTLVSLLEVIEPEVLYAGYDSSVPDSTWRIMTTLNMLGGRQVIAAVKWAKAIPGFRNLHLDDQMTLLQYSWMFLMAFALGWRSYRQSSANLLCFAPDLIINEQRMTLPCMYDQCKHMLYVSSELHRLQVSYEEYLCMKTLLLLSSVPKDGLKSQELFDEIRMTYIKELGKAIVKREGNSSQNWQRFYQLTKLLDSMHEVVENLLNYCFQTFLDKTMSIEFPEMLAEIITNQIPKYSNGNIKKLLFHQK
Chain of DNA dC->dU-editing enzyme APOBEC-3G (Homo sapiens) (Q9HC16 whole entry, looked up): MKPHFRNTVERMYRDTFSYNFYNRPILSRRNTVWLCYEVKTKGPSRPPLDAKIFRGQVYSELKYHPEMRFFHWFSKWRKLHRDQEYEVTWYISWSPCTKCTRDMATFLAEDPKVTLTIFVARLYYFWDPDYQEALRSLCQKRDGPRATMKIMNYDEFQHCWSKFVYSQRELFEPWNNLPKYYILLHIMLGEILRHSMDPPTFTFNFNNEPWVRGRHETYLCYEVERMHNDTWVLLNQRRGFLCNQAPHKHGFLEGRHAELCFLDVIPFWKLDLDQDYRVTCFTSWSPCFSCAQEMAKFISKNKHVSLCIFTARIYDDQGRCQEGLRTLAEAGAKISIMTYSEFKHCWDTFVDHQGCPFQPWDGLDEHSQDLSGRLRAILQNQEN

For `NC[C@H](CC(=O)O)c1ccc(Cl)cc1`, the Potency in test [1] and in test [2] was > 46 µM (inactive) throughout. The result in test [3] was inactive. Moreover, the Potency entry in test [4], in test [6] and in test [7] was “inactive” throughout. Moreover, the activity change, negative = inhibition in test [5] (at 57.5 µM (top of the series)) was 2.02% (inactive). Further, the figures for the max response in test [5] (setting [9]) and in test [5] (setting [10]) were 12.8% and 19.1%, respectively.
Regarding `O=C(O)c1ccccc1-c1c2cc(Br)c(=O)cc-2oc2[c]([Hg])c(O)c(Br)cc12`, the Potency in test [2] was > 20.6 µM (inactive). Besides, in test [3], the molecule was called inactive. Besides, the Potency result in test [4] is “inactive”.
On to `Cc1ncc(C[n+]2csc(CCO)c2C)c(=O)[nH]1`, for which the Potency entry in test [7] and in test [8] was “inactive” each time.
For `O[C@H]1CCCC[C@H]1N1CCC(c2ccccc2)CC1`, the Potency in test [1] was > 20.6 µM (inactive) and > 46 µM (inactive); in test [2] it was > 20.6 µM (inactive) and > 46 µM (inactive). Further, the outcome in test [3] was inactive. Further, the Potency entry in test [4], in test [6] and in test [7] was “inactive” each time. For the same molecule, the activity change, negative = inhibition was 0.444% (inactive) in test [5] (at 25.7 µM (top of the series)) and 0.117% (inactive) in test [5] (at 57.5 µM (top of the series)). In addition, the max response was -12.1% and 1.1% in test [5] (setting [9]); -11.1% and -2.26% in test [5] (setting [10]).
For `CC(C)n1cnc2c(C(=O)N[C@H]3CN4CCC3CC4)cc(Cl)cc21`, the Potency in test [1] and in test [2] was > 46 µM (inactive) throughout. The Potency entry in test [4] and in test [7] was “inactive” throughout. Moreover, in test [5] (at 57.5 µM (top of the series)), the activity change, negative = inhibition is 2.71% (inactive). The values for the max response in test [5] (setting [9]) and in test [5] (setting [10]) were 14.7% and 19.1%, respectively.
For `C=CCN1CC[C@]23c4c5ccc(O)c4O[C@@H]2C(=O)CC[C@]3(O)[C@H]1C5`, in test [3], the molecule was classed as inactive. Also, the Potency entry in test [4], in test [6] and in test [7] was “inactive” each time. Also, the activity change, negative = inhibition in test [5] (at 25.7 µM (top of the series)) was -1.11% (inactive); in test [5] (at 57.5 µM (top of the series)), 5.83% (inactive). In addition, the max response was 1.84% and 18.9% in test [5] (setting [9]); 3.55% and 28.2% in test [5] (setting [10]).
Take `CCCCC[C@H]1C(=O)O[C@H](C)[C@H](NC(=O)c2cccc(NC=O)c2O)C(=O)O[C@@H](C)[C@@H]1OC(=O)CC(C)C`: the Potency entry in test [7] and in test [8] was “inactive” each time.
For `CCN1C[C@]2(COC)[C@H](O)C[C@H](OC)[C@]34C1C([C@H](OC)[C@H]23)[C@]1(OC(C)=O)C2[C@@H](OC(=O)c3ccccc3)C(O)(C[C@H]24)[C@@H](OC)[C@@H]1O`, the Potency entry in test [7] and in test [8] was “inactive” throughout.
On to `CC(C)C[C@H]1C(=O)N2CCCC2[C@]2(O)O[C@](NC(=O)[C@@H]3C=C4c5cccc6[nH]cc(c56)CC4N(C)C3)(C(C)C)C(=O)N12` (some centres undefined), for which the Potency result in test [7] is “inactive”.
For `C[C@@H]1O[C@H](O[C@@H]2C[C@@H](O)[C@]3(CO)[C@H]4[C@H](O)C[C@]5(C)[C@@H](C6=CC(=O)OC6)CC[C@@]5(O)[C@@H]4CC[C@]3(O)C2)[C@@H](O)[C@H](O)[C@H]1O`, in test [3], the molecule was classed as inactive. The Potency entry in test [7] and in test [8] was “inactive” throughout.
Take `O=C1CC[C@@]2(O)[C@H]3Cc4ccc(O)c5c4C2(CCN3CC2CC2)[C@H]1O5`: the Potency entry in test [7] and in test [8] was “inactive” each time.
For `CN(C)c1ccc(/C=C2\CCCN=C2c2cccnc2)cc1`, the Potency entry in test [7] was “inactive”.
With `N#CC(C#N)=NNc1ccc(OC(F)(F)F)cc1`, the Potency entry in test [7] and in test [8] was “inactive” in each case.
For the molecule `O[C@H]1[C@H](O)[C@@H](O)CN2CC[C@H](O)[C@H]12`, the Potency entry in test [7] is “inactive”.
With `O=C(CCCN1CCC2(CC1)C(=O)N(Cc1cccc(F)c1)CN2c1ccccc1)c1ccc(F)cc1`, the Potency in test [1] and in test [2] was > 46 µM (inactive) in each case. The Potency entry in test [7] is “inactive”.
As for `C[C@@H](N)Cn1ccc2cc(F)c(Cl)cc21`, the Potency in test [1] and in test [2] was > 46 µM (inactive) in each case. Moreover, the molecule was classed as inactive in test [3]. Further, the Potency entry in test [4], in test [6] and in test [7] was “inactive” throughout.
For `CC(C)(C)NC[C@@H](O)COc1cccc2[nH]c(C#N)cc12`, the Potency in test [1] and in test [2] was > 46 µM (inactive) throughout. Moreover, the molecule was called inactive in test [3]. The activity change, negative = inhibition in test [5] (at 57.5 µM (top of the series)) was 2.4% (inactive). The max response in test [5] (setting [9]) is -20.5%; in test [5] (setting [10]) it was -17.5%. In addition, the Potency entry in test [7] is “inactive”.
